# High-throughput results deposited in PubChem by National Center for Advancing Translational Sciences (NCATS).
# Sampled rows, rich in hits. Any-hit rate of the full collection: about 9.9%.
# IL1B secr inh: blocks inflammasome-driven IL-1 beta release; THP-1 LPS/ATP IL-1B secretion, AlphaLISA, 16 h; stronger effect = lower value; activity change, % at 57.5 µM; hit rate 4.7% among 360,000; in the data active means activity change below about -50%; inconclusive means mostly about -30% to -49%; further: on the % scale 0 is the no-effect control and ±100 the full control effect
#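 THP-1 cells pretreated 1 hr with compounds (up to 57.5 uM final), then stimulated with LPS (250 ng/mL final) plus ATP (1.25 mM final); secreted IL-1B measured by AlphaLISA after 16 hr, decreased signal indicating inhibition.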
# SW480 rereplic: inducers of DNA re-replication in SW480 colon cancer cells. SW480 DNA re-replication, Hoechst DNA content imaging, 48 h. AID 624297. hit rate 1.8% among 340,000. Potency, µM (series often up to 46.1 µM), for inactives: top-dose re-replication activation, hits mostly activators; further: potency means the concentration at half of the fitted maximal effect; % of control where 0% means no effect; nearly all actives have a fitted effect of over 55% in size
#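 Per well, 250 cells were exposed to pinned compound for 48 hr. Nuclear DNA was visualised with Hoechst (40 min, 37 C) and total object intensity recorded by fluorescence scanning.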
# KB-3-1 tox: kills parental KB-3-1 adenocarcinoma cells; Potency, µM (top dose mostly 46.1 µM), usual class: cytotoxic; KB-3-1 viability, CellTiter-Glo ATP luminescence, 72 h; hit rate 1.4% among 400,000; further: potency means the concentration at half of the fitted maximal effect; on the % scale 0 is the no-effect control and ±100 the full control effect; nearly all actives have a fitted effect of over 60% in size
#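 Luminescent ATP read-out (CellTiter-Glo) measures survival of drug-naive KB-3-1 cells after 72 h compound exposure at 37 °C. Titration series was screened from lowest to highest concentration, with DMSO vehicle plates as background controls.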
# MCF10A rereplic: inducers of DNA re-replication in MCF 10A breast cells; MCF 10A DNA re-replication, Hoechst nuclear intensity, 48 h; Potency, µM (titrated, usually from 46.1 µM), inactives show at the highest dose activity, positive = re-replication, most hits filed as activators; hit rate 2.9% among 350,000; further: potency means the concentration at half of the fitted maximal effect; % of control where 0% means no effect; nearly all actives have a fitted effect of over 50% in size
# KB-V1 MDR tox: kills drug-selected multidrug resistant KB-V1 cells | AID 1347076 | KB-V1 MDR cells viability, CellTiter-Glo, 72 h | hit rate 3.4% among 400,000 | Potency, µM (doses to about 46.1 µM), hits mostly cytotoxic; further: potency means the concentration at half of the fitted maximal effect; on the % scale 0 is the no-effect control and ±100 the full control effect; nearly all actives have a fitted effect of over 60% in size
#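 Potencies derive from concentration-effect curves fitted to normalized luminescence (CellTiter-Glo) of KB-V1 cells treated for 72 h at 37 degrees C in phenol-red-free DMEM containing 10% FBS.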
# * marks the source's active call; other numbers are inactive results; i = inactive; ? = inconclusive; nt = no result given; ! = not active in a repeat; [ ] = remark or other dose. Unless noted, the call rests on the fitted dose curve; in most records, active means well fitted curve in the direction sought with a large enough effect; inconclusive means small, poorly fitted or top-dose-only effect, or another doubt; inactive means no such curve, though single readings can be large; an effect the other way counts as inactive or inconclusive.
SMILES,IL1B secr inh,SW480 rereplic,KB-3-1 tox,MCF10A rereplic,KB-V1 MDR tox
O=C(Nc1ccc(Oc2ccsc2C(=O)O)cc1)c1ccccc1F,12,-22%,i,-3%,i
COc1ccc(S(=O)(=O)c2c(Nc3c(C)cccc3C)sc(C(=O)c3ccc(F)cc3)c2N)cc1,nt,nt,5.8µM*,nt,?
Cc1ccc2sc(N(CCCN(C)C)C(=O)c3ccc(S(=O)(=O)N(C)C4CCCCC4)cc3)nc2c1C,?,?,23µM*,23µM*,18µM*
C/C(=N\NC(=O)c1cc2c(s1)CCC(C)C2)c1ccc[nH]1 (stereo not drawn),-18,-15%,i,8%,i
COc1ccc2[nH]c(CN3CCN(CC(C)C)C(CCO)C3)c(C)c2c1 (stereo not drawn),-96*,-5%,i,17%,i
COc1ccccc1OCC(=O)NCCSCc1cccc(Cl)c1,-8,-4%,i,?,i
Cc1ccc(NC(=O)C(Cc2ccccc2)NS(=O)(=O)c2ccc3c(c2)oc(=O)n3C)cc1F (stereo not drawn),nt,nt,i,nt,i
Cc1ccc(NC(=O)CSc2nnc(-c3cccs3)n2Cc2ccco2)cc1,-16,3%,i,-3%,i
Cc1cc(C)c(C(=O)/C=C/c2ccc3c(c2)OCO3)c(=O)[nH]1,-91*,?,?,?,?
O=C(NCc1ccc(Cl)cc1)C(=O)NCC(c1cccnc1)N1CCN(c2ccccc2)CC1 (stereo not drawn),nt,nt,?,nt,i
COc1cc(NC(=O)c2ccccc2F)ccc1NC(=O)c1cc2ccccc2o1,-26,?,i,2.3µM*,i
Cc1ccc(C(=O)N2CCN(c3ncccn3)CC2)cc1S(=O)(=O)N1CCCCC1,9,-6%,i,-1%,23µM*
Cc1c(-c2ccccc2)oc2c(C(=O)N3CCN(c4ccccc4F)CC3)cccc2c1=O,38,-4%,?,0%,4.6µM*
O=[N+]([O-])c1ccc(Sc2ncccn2)c([N+](=O)[O-])c1,nt,?,i,18µM*,i
Cc1ccc2[nH]c(=O)c(CN(CCc3ccccc3)C(c3nnnn3Cc3ccco3)C(C)C)cc2c1 (stereo not drawn),-91*,?,?,?,?
CCOc1ccc(C(=O)c2cc([N+](=O)[O-])ccc2N2CCOCC2)cc1,8,0.058µM*,0.029µM*,?,?
c1ccc(-c2nc(NCCCN3CCOCC3)c3ccccc3n2)cc1,?,7%,i,?,6.5µM*
Cc1[nH]c2ccccc2c1C(=O)COC(=O)c1c(-c2c(F)cccc2Cl)noc1C,?,10%,?,?,16µM*
CCn1c(=N)n(CC(O)COc2ccccc2)c2ccccc21 (stereo not drawn),nt,nt,i,nt,i
Cc1cccc(OCC(=O)NCc2ccccc2)c1,-3,4%,i,-2%,i
O=[N+]([O-])c1ccc(Cl)c(S(=O)(=O)Nc2ccc(-c3ccc(N4CCCC4)nn3)cc2)c1,-85*,-7%,i,15%,i
CC1(c2cccc(Br)c2)NC(=O)N(CC(=O)NCC2CCCO2)C1=O (stereo not drawn),5,-3%,i,13%,i
COc1nccnc1NS(=O)(=O)c1ccc(NC(=O)c2cccc(C)c2)cc1,9,12%,i,12%,i
NS(=O)(=O)c1ccc(N2N=C(c3ccccc3)CC2c2ccc(Br)cc2)cc1 (stereo not drawn),-25,nt,?,nt,?
S=C(NC1CCCC1)N1CCN(c2ccccn2)CC1,0,-6%,i,21%,21µM*
SMILES,IL1B secr inh,SW480 rereplic,KB-3-1 tox,MCF10A rereplic,KB-V1 MDR tox
Cc1ccc(NC(=S)NNc2ncc(C(F)(F)F)cc2Cl)cc1,-16,10%,?,22%,i
Cc1cc(C)cc(C(=O)OCC(=O)NCc2cccs2)c1,0,23%,?,5%,i
O=S(=O)(NCC(Nc1ccc(Cl)cc1)c1ccccc1)c1ccccc1 (stereo not drawn),-92*,?,?,4.6µM*,18µM*!
CCOc1cccc(CN2CCCC(CNC(=O)c3cccc(OC)c3OC)C2)c1 (stereo not drawn),12,0%,i,-3%,i
Cc1ccc(C(C)C)c(OCCNCCc2ccccc2)c1,-91*,?,i,13µM*,i
CC1CCN(S(=O)(=O)c2ccc(NC(=O)CN3CCCC(C)C3)cc2)CC1 (stereo not drawn),-21,?,i,29%,i
COc1ccc(/C=N/N=C/c2ccc(OC)c(OC)c2)cc1OC,13,0%,i,0%,i
O=C(NCCN1C(=O)S/C(=C\c2ccccc2F)C1=O)C1CCCN1C(=O)c1cccs1 (stereo not drawn),?,?,i,?,i
CCOC(=O)C1CCCN(C(=O)Cn2cccc2C(=O)c2ccccc2)C1 (stereo not drawn),-1,-4%,i,2%,i
Cc1ccc(C)c(C(=O)c2ccccc2NC(=O)c2ccccn2)c1,18,?,?,7.3µM*,?
Cc1cccc2c(C(O)c3c[nH]c4c(C)cccc34)c[nH]c12,nt,nt,i,nt,i
Cc1cc(OCC(O)CNC(C)c2ccccc2)ccc1C(C)C (stereo not drawn),-91*,?,?,?,16µM*
O=C(Nc1ccc(Oc2cccc(C(F)(F)F)c2)nc1)c1ccccc1,-4,11%,i,-11%,i
Cc1ccc(NC(=S)N(CCN2CCCCC2)Cc2ccco2)cc1Cl,-98*,7%,i,?,?
CN1CCc2c(sc(NC(=O)c3ccc([N+](=O)[O-])o3)c2C(N)=O)C1,-98*,1.5µM*,?,?,?
COc1cccc(CN(C)C(=O)C(CCSC)NS(=O)(=O)c2ccc3c(c2)OCCO3)c1OC (stereo not drawn),-1,-448%,i,?,15µM*
COc1cccc(NC(=O)Cn2c(=O)n(-c3cccc(OC)c3)c(=O)c3sc4ccccc4c32)c1,nt,nt,i,nt,i
Cc1cc(C)nc(S/C=C/C(=O)c2ccccc2F)n1,?,-4%,i,2.6µM*,?
O=S1(=O)CCN2C(=N1)Sc1c2ccc2c1CCCC2,4,-20%,i,-10%,4.6µM*
Cc1ccc(Nc2nc(N)nc(CSC(=S)N3CCN(c4ccccc4)CC3)n2)cc1,-5,2%,i,6%,16µM*
CC(=O)c1ccc(S(=O)(=O)NCC(=O)N2CCN(C/C=C/c3ccccc3)CC2)cc1,7,4%,i,19%,18µM*
COC(=O)Nc1nc(-c2ccccc2)c(C(=O)c2ccc(Cl)cc2)s1,10,1.3µM*,1µM*,1µM*,0.58µM*
O=S1(=O)C=C(SCc2ccc(Cl)c(Cl)c2)Nc2ccccc21,-11,?,?,?,15µM*
Cc1c(C(=O)N2CCCCC2)oc2ccc(Br)cc12,-17,2%,i,6%,?
Cc1cc(C)c2[nH]c(=O)c(C(c3nnnn3CC3CCCO3)N3CCC(C)CC3)cc2c1 (stereo not drawn),-10,?,i,19%,4.6µM*
Cc1ccc(-n2c(SCC(=O)c3c(N)n(C)c(=O)n(C)c3=O)nc3sc4c(c3c2=O)CCCC4)c(C)c1,i,-4%,?,?,21µM*
